ALR inh: inhibitors of human ALR sulfhydryl oxidase, primary screen, biochemical, H2O2 detection, HRP-luminol luminescence, single point. purified ALR, DTT oxidation. inhibition, % (test concentration not listed). 290,000 compounds, 3.8% hits. AID 485317, 2010;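 active means mean replicate inhibition above about 79%, with every replicate also reaching it, limit read from the data; inconclusive means only one of the two criteria met; inactive means mean below limit and not every replicate reaching it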
Target sequence (P55789 whole entry, looked up): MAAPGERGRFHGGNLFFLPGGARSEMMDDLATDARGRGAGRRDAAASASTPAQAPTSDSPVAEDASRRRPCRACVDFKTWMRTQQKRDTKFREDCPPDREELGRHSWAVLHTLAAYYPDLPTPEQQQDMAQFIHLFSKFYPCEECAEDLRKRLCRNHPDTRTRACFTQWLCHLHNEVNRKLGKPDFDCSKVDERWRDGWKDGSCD
PP1 inh: PP1-alpha phosphatase inhibitors, primary screen, counter-screen for PP5 inhibitor project, biochemical, fluorescence, OMFP substrate, single point | purified PP1alpha | 320,000 compounds, 0.9% hits | inhibition, % at 6.7 µM;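 active means inhibition above the mean inhibition of all tested compounds plus 3 SD, computed separately for each screening campaign, cut at about 15% in these data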
Target sequence (P62136 whole entry, looked up): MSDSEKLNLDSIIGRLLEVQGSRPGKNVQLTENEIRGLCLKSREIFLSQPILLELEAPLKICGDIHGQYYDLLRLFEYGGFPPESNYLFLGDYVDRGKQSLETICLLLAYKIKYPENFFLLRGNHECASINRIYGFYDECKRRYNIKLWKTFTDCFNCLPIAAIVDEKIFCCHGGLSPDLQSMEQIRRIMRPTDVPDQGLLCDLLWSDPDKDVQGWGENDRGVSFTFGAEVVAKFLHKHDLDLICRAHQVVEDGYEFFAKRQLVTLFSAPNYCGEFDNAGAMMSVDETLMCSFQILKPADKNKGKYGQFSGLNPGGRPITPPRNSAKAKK
Calb FLC: C. albicans growth inhibition with fluconazole, primary screen, CaCi-2 strain, Alamar Blue fluorescence | growth inhibition, % (test concentration not listed) | AID 1979, 2009 | C. albicans CaCi-2 (fluconazole-resistant clinical isolate) + fluconazole, 48 h | 300,000 compounds, 0.57% hits;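 active means growth inhibition above about 58% in most replicates, limit read from the data, passing the limit was not always enough; inconclusive means exactly half the replicates above a set limit; inactive means most replicates below a set limit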;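 further: all wells also contain fluconazole at 8 µg/ml as a sub-toxic cotreatment; 0% = median of DMSO wells and 100% = median of geldanamycin control wells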
CSC inhib: cancer stem cell viability inhibitors, primary screen, luminescence; AID 2717, 2010; 300,000 compounds, 1.1% hits; cancer stem cell-like cells viability; inhibition, % at 7.5 µM; in the data active means inhibition above about 75%; inconclusive means no clear call, values can overlap the other calls; tested in HMLE shEcad cells
PP5 primary: PP5 phosphatase inhibitors, primary screen, biochemical, fluorescence. Serine/threonine-protein phosphatase 5 (Homo sapiens), P53041. 320,000 compounds, 0.18% hits. purified PP5c, OMFP substrate fluorescence. inhibition, % at 6.7 µM. AID 1987, 2009;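 active means inhibition above the campaign's mean inhibition across all tested compounds plus 3 SD, cut at about 9.5% in these data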;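 further: 0% = DMSO only and 100% = 100 µM cantharidin control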
Starred values were filed as active, the others as inactive; ? = inconclusive; . = no result shown. Compounds with a hit are over-represented: about 5.4% of the library has one in this group of screens.

SMILES | ALR inh | PP1 inh | Calb FLC | CSC inhib | PP5 primary
Nc1c(C(=O)c2ccc(Cl)cc2)sc2c1c(=O)[nH]c(=O)n2-c1ccccc1 | -4 | 16* | 15 | 5 | 0
COc1ccc(/C=N\NC(=O)CCN2CCN(c3ccccc3)CC2)cc1OC | 98* | 2 | -9 | 3 | 1
COC(=O)CNc1n[nH]c(=S)[nH]c1=O | -3 | -4 | 1 | 0 | 3
Cc1nn(-c2cc(N3CCOCC3)ccc2[N+](=O)[O-])c(=O)c2ccccc12 | -1 | -4 | 17 | -5 | 0
O=C(N/N=C/c1cc2c3c(c1O)CCCN3CCC2)c1ccccc1O | . | . | 108* | . | .
CCn1cc(C(=O)O)c(=O)c2cc(F)c(N3CCN(C)CC3)cc21 | -12 | -4 | 6 | 15 | 3
CC1=NN(C(N)=S)C(=O)C1N=Nc1ccccc1C (stereo not given) | 0 | 2 | 51 | 5 | 1
c1ccc(-c2cc(-c3ccncc3)nc3ccc4ccccc4c23)cc1 | -3 | 2 | 3 | 102* | 5
CS(=O)(=O)n1nc(-c2ccc(Cl)cc2)nc1N | -4 | -6 | -7 | -9 | -4
O=C(CSCc1ccccc1)N1CCN(c2cccc(C(F)(F)F)c2)CC1 | -14 | -2 | -1 | -5 | 2
Cc1noc(NS(=O)(=O)c2ccc(NC(=O)CSc3nc4c(cc3C#N)CCC4)cc2)c1C | 98* | 0 | 1 | -4 | 2
O=C1NN(c2ccccc2)C(=O)/C1=C/c1coc2ccccc2c1=O | 97* | 0 | -32 | 3 | 1
COc1ccc(/C=N/NC(=O)CCn2nc(C)cc2C)cc1O | 77* | 1 | -2 | -5 | 1
Cc1ccc(Nc2nnc(SCc3cc(=O)n4cc(C)ccc4n3)s2)cc1 | 99* | -2 | -4 | -10 | -1
O=C(C1CCCN1S(=O)(=O)c1cccc2cccnc12)N1CCN(c2ccccc2)CC1 (stereo not given) | 88* | 2 | 5 | -18 | -2
CC(C)Cn1c(SCc2nnc(-c3cccs3)o2)nc(O)cc1=O | 98* | 11 | -2 | 20 | 2
CCc1nnc(NC(=O)CSc2nccn2-c2ccccc2)s1 | -7 | 0 | -23 | -7 | -1
CCN(CCCNC(=O)CN1C(=O)COc2ccccc21)c1cccc(C)c1 | 99* | 1 | 7 | -1 | 1
C/C(=N\NC(=O)c1cccc(Cl)c1)C1C(=O)c2ccccc2C1=O | ? | 3 | -16 | 93* | 4
CCN(CC)S(=O)(=O)c1cccc(C(=O)N/N=C/c2ccc(OC)c(O)c2)c1 | 97* | 0 | -22 | 1 | 0
NC(=O)NC(=O)COC(=O)c1ccc(Cl)c(S(=O)(=O)N(Cc2ccccc2)c2ccc(Cl)cc2)c1 | -6 | 4 | 45 | 86* | 2
Cc1nn(C)c(C)c1CCC(=O)N1CCCC(Nc2ccc(C(C)C)cc2)C1 (stereo not given) | 51 | 3 | -1 | 7 | -3
CC(=O)Oc1ccc(-c2csc(Nc3ccc(Cl)cn3)n2)cc1 | -4 | 5 | -38 | 95* | 0
CCc1ccc2c(c1)[C@H]1OCC[C@H]1[C@@H](c1cccs1)N2 | 97* | -5 | 9 | ? | 2
O=C1CSCN1c1ccc(Cl)c(Cl)c1 | 98* | -3 | 7 | -21 | -2
SMILES | ALR inh | PP1 inh | Calb FLC | CSC inhib | PP5 primary
COc1cc(C(F)(F)F)nc(-c2ccccn2)n1 | -22 | 0 | -2 | 1 | 1
COc1ccc(N2CCN(CC(O)COCCOc3ccc(Br)cc3)CC2)cc1 (stereo not given) | 97* | -2 | 6 | 23 | 1
Cc1oc(-c2ccccc2F)nc1CS(=O)(=O)CC(=O)NC(C)CCc1ccccc1 (stereo not given) | -8 | 1 | 5 | -2 | 4
Cc1noc(NS(=O)(=O)c2ccc(NC(=O)CSc3nc4c(cc3C#N)CCCC4)cc2)c1C | 95* | -3 | 0 | 5 | 2
O=C(COc1ccccc1)OCC(=O)N1CCCc2ccccc21 | . | -10 | 1 | . | 1
COc1ccc(C(C)=O)cc1CS(=O)(=O)CC(=O)O | -2 | -2 | -5 | -16 | -1
O=C(O)c1cn(Cc2ccccc2)c2ccc(Cl)cc2c1=O | 11 | 17* | -2 | -6 | 1
O=C(O)CCC(=O)NCCn1c(-c2ccccc2)csc1=Nc1ccccc1 | 92* | -8 | -5 | -2 | -7
Cc1ncc([N+](=O)[O-])n1CCOC(=O)c1ccccc1 | -7 | 2 | -3 | 8 | 3
Cc1nn(CCC(=O)Nc2cccc(C#N)c2)c(C)c1S(=O)(=O)N1CCCCC1 | -3 | 1 | 0 | -15 | 2
CCOC(=O)/C(=C\c1cccc(O)c1)c1nc2sc(C)c(C)c2c(=O)[nH]1 | 98* | -2 | 11 | 60 | 3
S=c1nc(-c2csc3c2CCCC3)[nH][nH]1 | 99* | 1 | -58 | . | -2
Cc1ccc(CC(=O)Nc2ncc([N+](=O)[O-])s2)cc1 | . | -1 | 82* | 8 | 0
O=C(O)CCn1cc(-c2ccc(Cl)cc2)nc1-c1ccncc1 | 77* | 2 | . | -1 | 3
CCOCc1nnc(NC(C)=O)s1 | -13 | 2 | -12 | -14 | 3
COc1ccc(C(=O)CSc2nnc(CNC(=O)c3ccc(S(=O)(=O)N(C)C)cc3)o2)cc1 | 98* | -8 | 11 | -6 | 3
COc1ccc(-c2nn(CCC(=O)O)cc2CCC(=O)O)cc1 | -4 | 1 | -1 | -4 | 2
N#Cc1ccc(NC(=O)CSc2nc3[nH]c(=O)cc(O)c3s2)cc1 | 99* | 5 | . | 6 | 2
COc1ccccc1N(Cc1ccccc1)S(=O)(=O)c1cccc(C(=O)O)c1 | 3 | -3 | 14 | -13 | 2
Cc1ccc(N2C(=O)c3ccc(C(=O)NCCN4CCOCC4)cc3C2=O)cc1 | -2 | -4 | 13 | -13 | 0
COc1ccc(-n2nc(C(=O)NCC(=O)NCCC3=CCCCC3)c3ccccc3c2=O)c(OC)c1 | 7 | 6 | 97* | -4 | 0
OC(CSc1ccc(F)cc1)CN1CCN(c2ccccc2)CC1 (stereo not given) | 87* | -1 | -1 | 13 | -1
CN(C)c1ccc(C(CNS(=O)(=O)c2ccc3ccccc3c2)c2c[nH]c3ccccc23)cc1 (stereo not given) | -1 | -5 | 10 | 53 | 3
COc1ccc(-c2sc3ccc(N4CCOCC4)cc3c2C#CCCO)cc1 | 0 | . | . | 123* | .
CCN(CC)CCNC(=O)c1cc2c(-c3ccc(Cl)cc3)nn(C)c2s1 | . | -8 | -3 | . | 2

Screens from PubChem BioAssay.
